According to PubChem BioAssay (EPA / NIEHS):
“And” between values parts separate entries of the source, which are not always exact repeats. Identical values can stand only once. The source made the active and inactive calls. The calls were made as follows: active = hit-call score of the fitted dose curve at least 0.9, where 1 is the maximum; inactive = score below 0.9.

Key:
[1] = ATG_CMV_CIS: Attagene CIS-FACTORIAL HepG2 Assay for human CMV (Internal Marker) (AID 2282928); conditions: HepG2 CMV promoter reporter, transcription factor profiling; actives raise or lower the signal;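 also: endpoint acts as a background internal control marker rather than a target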
In short: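 24 h chemical treatment, HepG2 with transient multi-reporter transfection; RNA → oligo(dT) RT → PCR → 6-FAM extension → HpaI digest → CE fluorescence. Bidirectional fit, DMSO negative control.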

[2] = ATG_DR4_LXR_CIS: Attagene CIS-FACTORIAL HepG2 Assay for human Liver X Receptor (LXR), DR4 submotif (AID 2282929); conditions: HepG2 Attagene DR4 cis-reporter, mRNA transcription; actives raise or lower the signal
In short: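 Measures endogenous transcription factor activity via a DR4-driven reporter transcript in human HepG2 cells. Compounds incubated 24 h; mRNA quantified by RT-PCR and capillary electrophoresis, analysed as gain or loss of signal versus DMSO.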

[3] = molecular target: Aryl hydrocarbon receptor (Homo sapiens) (UniProt P35869); experiment: ATG_Ahr_CIS: Attagene CIS-FACTORIAL HepG2 Assay for human Aryl Hydrocarbon Receptor (Ahr) (AID 2282930); conditions: HepG2 AhR cis-factorial reporter transcription; actives raise or lower the signal
Aryl hydrocarbon receptor (Homo sapiens), sequence (P35869 whole entry, looked up): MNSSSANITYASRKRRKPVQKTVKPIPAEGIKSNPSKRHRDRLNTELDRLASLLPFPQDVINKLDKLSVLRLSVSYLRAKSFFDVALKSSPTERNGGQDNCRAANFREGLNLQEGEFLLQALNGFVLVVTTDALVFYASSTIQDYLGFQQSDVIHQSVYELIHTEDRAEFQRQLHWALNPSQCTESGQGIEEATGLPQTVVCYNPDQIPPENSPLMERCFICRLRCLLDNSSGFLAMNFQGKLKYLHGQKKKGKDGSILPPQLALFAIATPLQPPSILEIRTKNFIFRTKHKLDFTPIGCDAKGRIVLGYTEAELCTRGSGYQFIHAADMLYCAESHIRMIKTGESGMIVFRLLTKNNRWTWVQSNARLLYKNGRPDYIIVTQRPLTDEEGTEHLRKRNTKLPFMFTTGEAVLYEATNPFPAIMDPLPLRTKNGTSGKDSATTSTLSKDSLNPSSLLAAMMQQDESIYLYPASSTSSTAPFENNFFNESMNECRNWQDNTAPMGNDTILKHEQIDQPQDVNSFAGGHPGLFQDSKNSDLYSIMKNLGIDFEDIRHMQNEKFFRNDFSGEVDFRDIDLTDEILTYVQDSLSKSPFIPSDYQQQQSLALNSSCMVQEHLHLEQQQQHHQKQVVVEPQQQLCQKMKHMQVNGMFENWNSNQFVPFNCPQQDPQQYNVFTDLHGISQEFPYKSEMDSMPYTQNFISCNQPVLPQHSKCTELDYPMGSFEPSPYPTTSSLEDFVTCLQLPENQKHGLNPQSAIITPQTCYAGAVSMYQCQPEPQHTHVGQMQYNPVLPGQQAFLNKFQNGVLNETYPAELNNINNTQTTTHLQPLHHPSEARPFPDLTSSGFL
In short: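 HepG2, transient MRTU (cis) transfection, 24 h exposure. RNA → cDNA → PCR → 6-FAM primer extension → HpaI 2 h 37 C → CE. Fit: bidirectional, DMSO baseline.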

[4] = ATG_AP_1_CIS: Attagene CIS-FACTORIAL HepG2 Assay for human Activator Protein 1 (AP-1) (AID 2282931); conditions: HepG2 Attagene cis-factorial AP-1 reporter mRNA; actives raise or lower the signal
In short: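 Bidirectional concentration-response fitting against DMSO controls. Underlying signal: reporter mRNA from cis-promoter constructs in transiently transfected HepG2, measured after 24 h by RT-PCR and capillary electrophoresis.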

[5] = ATG_AP_2_CIS: Attagene CIS-FACTORIAL HepG2 Assay for human Activator Protein 2 (AP-2) (AID 2282932); conditions: HepG2 AP-2 cis-reporter, Attagene transcription factor profiling; actives raise or lower the signal
In short: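 Transiently transfected HepG2 cells are exposed to chemical for 24 h. Reporter transcripts are then measured as fluorescence following RT-PCR and capillary separation, and gain- or loss-of-signal is fitted relative to DMSO.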

[6] = ATG_BRE_CIS: Attagene CIS-FACTORIAL HepG2 Assay for human Bone Morphogenetic Protein (BMP) Response Element (BRE) (AID 2282933); conditions: HepG2 BMP response element reporter, Attagene transcription factor profiling; actives raise or lower the signal
In short: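 Transient MRTU transfection of human HepG2 liver cells; 24 h compound treatment; total RNA isolated, reverse-transcribed, PCR-amplified, 6-FAM labelled, HpaI-cut, capillary electrophoresis. DMSO = negative control/baseline, bidirectional fit.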

[7] = molecular target: Retinoic acid receptor alpha (Homo sapiens) (UniProt P10276); experiment: ATG_DR5_RAR_CIS: Attagene CIS-FACTORIAL HepG2 Assay for human Retinoic Acid Receptor Alpha (RARE), DR5 submotif (AID 2282934); conditions: HepG2 Attagene cis-factorial RARE DR5 reporter, mRNA; actives raise or lower the signal;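 as to AC50: reporter responds to endogenous RAR alpha beta and gamma in HepG2 not RARA alone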
Retinoic acid receptor alpha (Homo sapiens), sequence (P10276 whole entry, looked up): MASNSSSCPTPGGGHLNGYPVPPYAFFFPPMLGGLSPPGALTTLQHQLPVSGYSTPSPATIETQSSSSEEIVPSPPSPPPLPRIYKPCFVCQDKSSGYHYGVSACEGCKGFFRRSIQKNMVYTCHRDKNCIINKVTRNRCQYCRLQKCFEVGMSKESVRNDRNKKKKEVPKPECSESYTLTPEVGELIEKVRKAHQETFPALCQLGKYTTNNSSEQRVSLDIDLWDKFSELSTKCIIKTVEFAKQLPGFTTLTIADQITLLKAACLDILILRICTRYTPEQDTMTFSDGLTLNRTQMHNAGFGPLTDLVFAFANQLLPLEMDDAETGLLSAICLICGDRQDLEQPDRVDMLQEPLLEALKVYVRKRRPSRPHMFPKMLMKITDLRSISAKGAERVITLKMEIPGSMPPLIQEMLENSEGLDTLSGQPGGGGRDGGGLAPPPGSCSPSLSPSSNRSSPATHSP
In short: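 HepG2, transient cis-reporter transfection, 24 h exposure. mRNA readout: RT-PCR, FAM label, HpaI cut, capillary electrophoresis. DMSO baseline, gain/loss fitting.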

[8] = molecular target: Transcription factor E2F1 (Homo sapiens) (UniProt Q01094); experiment: ATG_E2F_CIS: Attagene CIS-FACTORIAL HepG2 Assay for human E2F Transcription Factor 1 (AID 2282935); conditions: HepG2 Attagene cis-reporter, E2F reporter RNA transcripts; actives raise or lower the signal
Transcription factor E2F1 (Homo sapiens), sequence (Q01094 whole entry, looked up): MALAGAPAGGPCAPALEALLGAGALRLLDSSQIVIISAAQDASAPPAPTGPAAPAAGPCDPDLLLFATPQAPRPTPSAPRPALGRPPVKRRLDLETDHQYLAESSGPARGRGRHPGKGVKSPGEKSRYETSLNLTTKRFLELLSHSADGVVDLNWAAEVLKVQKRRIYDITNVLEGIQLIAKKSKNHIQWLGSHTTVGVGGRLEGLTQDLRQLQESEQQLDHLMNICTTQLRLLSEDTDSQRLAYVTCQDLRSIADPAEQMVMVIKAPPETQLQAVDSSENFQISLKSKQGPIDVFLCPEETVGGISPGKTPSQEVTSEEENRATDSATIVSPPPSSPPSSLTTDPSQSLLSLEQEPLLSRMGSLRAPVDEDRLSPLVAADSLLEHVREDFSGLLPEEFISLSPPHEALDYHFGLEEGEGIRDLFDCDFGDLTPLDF
In short: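 Fluorescent RT-PCR products, digested with HpaI for 2 h at 37 C, are separated by capillary electrophoresis. Source RNA comes from transfected HepG2 cultures treated for 24 h.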

[9] = ATG_E_Box_CIS: Attagene CIS-FACTORIAL HepG2 Assay for human Enhancer Box (E-box) (AID 2282936); conditions: HepG2 E-box cis-reporter transcription, actives raise or lower the signal
In short: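 Fluorescent reporter fragments separated by capillary electrophoresis gave the signal; mRNA came from HepG2 cells transfected with cis-element reporters and treated 24 h. Curves fitted bidirectionally relative to DMSO controls.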

[10] = ATG_M_61_CIS: Attagene CIS-FACTORIAL HepG2 Assay for M61 Transcription Factor (Internal Marker) (AID 2282937); conditions: HepG2 Attagene CIS-FACTORIAL M61 internal marker reporter; actives raise or lower the signal
In short: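 Fluorescence from labelled cDNA fragments, separated by capillary electrophoresis, quantifies reporter induction. HepG2 cells bearing transiently transfected cis-promoter MRTUs were incubated with test chemical for 24 h; DMSO defined baseline for gain/loss fitting.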

[11] = ATG_EGR_CIS: Attagene CIS-FACTORIAL HepG2 Assay for human Early Growth Response 1 (EGR1) (AID 2282938); conditions: HepG2 Attagene CIS-FACTORIAL EGR reporter mRNA; actives raise or lower the signal
In short: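 Cell-based multiplex transcription assay: HepG2 carrying transfected cis-element reporter units, 24 h chemical treatment. Fluorescence from capillary electrophoresis of RT-PCR products gives mRNA levels; fitting is bidirectional relative to DMSO.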

[12] = ATG_M_19_CIS: Attagene CIS-FACTORIAL HepG2 Assay for M19 Transcription Factor (Internal Marker) (AID 2282939); conditions: HepG2 Attagene CIS-FACTORIAL M19 internal marker reporter; actives raise or lower the signal
In short: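 Transfect HepG2 with MRTU reporter library → dose chemical, 24 h → isolate total RNA, reverse-transcribe with oligo(dT) → PCR, 6-FAM label, HpaI cut (2 h, 37 C) → capillary electrophoresis. Bidirectional fit vs DMSO.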

[13] = ATG_Ets_CIS: Attagene CIS-FACTORIAL HepG2 Assay for human Erythroblast Transformation Specific (ETS) (AID 2282941); conditions: HepG2 ETS cis-reporter transcription, actives raise or lower the signal
In short: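 Cis-regulated reporter mRNA induction in HepG2 (transient transfection), 24 h exposure, RT-PCR plus capillary electrophoresis detection; DMSO serves as negative control and baseline.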

[14] = ATG_FoxO_CIS: Attagene CIS-FACTORIAL HepG2 Assay for human Forkhead box O (FoxO) (AID 2282943); conditions: HepG2 Attagene cis-reporter, FoxO element, mRNA; actives raise or lower the signal
In short: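 Human hepatoma HepG2 cells carry transiently introduced reporter transcription units controlled by cis promoter elements. Chemical treatment lasted 24 h, and mRNA signal was compared with DMSO.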

[15] = ATG_GATA_CIS: Attagene CIS-FACTORIAL HepG2 Assay for human GATA Binding Protein (AID 2282944); conditions: HepG2 GATA cis-element reporter, Attagene multiplex mRNA; actives raise or lower the signal
In short: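 Transient MRTU transfection, HepG2, 24 h compound exposure. Total RNA → oligo(dT) RT → PCR → 6-FAM primer extension → HpaI cut → CE. Bidirectional fit vs DMSO.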

[16] = ATG_GLI_CIS: Attagene CIS-FACTORIAL HepG2 Assay for human Zinc Finger Protein GLI1 (AID 2282945); conditions: HepG2, Attagene cis-factorial reporter mRNA, GLI element; actives raise or lower the signal
In short: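 Bidirectional curve fits relative to DMSO, using reporter mRNA levels from RT-PCR plus capillary electrophoresis. Cells were HepG2 transiently carrying cis-regulated reporter constructs, harvested 24 h after dosing.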

[17] = molecular target: Bile acid receptor (Homo sapiens) (UniProt Q96RI1); experiment: ATG_IR1_CIS: Attagene CIS-FACTORIAL HepG2 Assay for human Nuclear Receptor Subfamily 1 Group H Member 4 (NR1H4), IR1 submotif (AID 2282946); conditions: IR1 reporter transcription, actives raise or lower the signal
Bile acid receptor (Homo sapiens), sequence (Q96RI1 whole entry, looked up): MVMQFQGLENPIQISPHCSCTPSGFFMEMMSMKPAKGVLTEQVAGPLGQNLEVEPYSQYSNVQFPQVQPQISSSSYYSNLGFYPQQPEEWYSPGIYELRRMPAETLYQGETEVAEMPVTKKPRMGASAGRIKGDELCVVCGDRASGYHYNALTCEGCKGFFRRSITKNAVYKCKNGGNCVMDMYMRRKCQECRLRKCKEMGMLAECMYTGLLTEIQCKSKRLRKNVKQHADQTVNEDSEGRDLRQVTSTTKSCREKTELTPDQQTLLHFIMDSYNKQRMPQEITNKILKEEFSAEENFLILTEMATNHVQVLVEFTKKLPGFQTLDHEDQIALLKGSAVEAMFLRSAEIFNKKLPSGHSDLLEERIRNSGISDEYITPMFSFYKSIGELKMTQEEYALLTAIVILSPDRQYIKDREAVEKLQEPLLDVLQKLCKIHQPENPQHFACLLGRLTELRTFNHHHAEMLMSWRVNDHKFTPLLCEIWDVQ
In short: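 HepG2 cells transiently transfected with multiplexed cis-element reporter units read endogenous transcription factor activity. After 24 h compound exposure, reporter mRNA was quantified by RT-PCR, fluorescent labelling, HpaI digestion and capillary electrophoresis; bidirectional fitting versus DMSO baseline.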

[18] = ATG_GRE_CIS: Attagene CIS-FACTORIAL HepG2 Assay for human Glucocorticoid Response Elements (GRE) (AID 2282947); conditions: HepG2 GRE cis-reporter, Attagene multiplex mRNA; actives raise or lower the signal
In short: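 Multiplexed cis-reporter mRNA induction, HepG2, 24 h post-dose. RT-PCR, FAM-labelled, HpaI-digested amplicons by CE. Bidirectional fit vs DMSO.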

[19] = ATG_ERE_CIS: Attagene CIS-FACTORIAL HepG2 Assay for Estrogen Response Element (ERE) (AID 2282940); conditions: HepG2 ERE cis-reporter, Attagene RNA transcript; actives raise or lower the signal
In short: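 Transient MRTU transfection of human HepG2; cis-element promoters; 24 h dosing; total RNA → RT (oligo dT) → PCR → 6-FAM primer extension → HpaI digest → CE fluorescence. Bidirectional fit, DMSO baseline.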

[20] = molecular target: Hepatocyte nuclear factor 3-beta (Homo sapiens) (UniProt Q9Y261); experiment: ATG_FoxA2_CIS: Attagene CIS-FACTORIAL HepG2 Assay for human Forkhead box A2 (FOXA2) (AID 2282942); conditions: HepG2 cis-reporter transcription factor activity, 24 h; actives raise or lower the signal
Hepatocyte nuclear factor 3-beta (Homo sapiens), sequence (Q9Y261 whole entry, looked up): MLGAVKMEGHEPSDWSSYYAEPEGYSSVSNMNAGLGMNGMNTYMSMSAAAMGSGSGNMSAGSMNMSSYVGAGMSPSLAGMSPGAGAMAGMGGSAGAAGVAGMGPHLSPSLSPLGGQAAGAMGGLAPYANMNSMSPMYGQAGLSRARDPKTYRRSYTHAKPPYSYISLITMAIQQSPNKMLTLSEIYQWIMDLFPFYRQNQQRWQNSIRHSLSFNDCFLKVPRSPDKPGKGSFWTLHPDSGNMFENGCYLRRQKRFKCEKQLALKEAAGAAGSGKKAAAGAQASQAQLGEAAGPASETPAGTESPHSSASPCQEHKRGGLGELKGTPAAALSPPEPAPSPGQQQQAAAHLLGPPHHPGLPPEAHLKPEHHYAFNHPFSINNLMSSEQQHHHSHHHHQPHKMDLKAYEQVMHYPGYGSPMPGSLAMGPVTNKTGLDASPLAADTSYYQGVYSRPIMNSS
In short: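 In transiently transfected human HepG2 cells, promoter-driven reporter mRNA levels after 24 h chemical exposure are determined via RT-PCR with capillary electrophoresis. DMSO serves as baseline for bidirectional fitting.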

Measured: AC50

ClCCCCl
not listed: [19] | [20]
inactive: all other assays above

O=NN1CCCCCC1
not listed: [12] | [17]
inactive: all other assays above

O=C(O)COc1cc(Cl)c(Cl)cc1Cl
not listed: [17] | [19]
inactive: all other assays above

CC(C)N(C(=O)CCl)c1ccccc1
active: [2] 8.6 µM | [4] 11.6 µM | [5] 50.4 µM | [7] 59.1 µM | [8] 48.1 µM | [9] 18 µM | [14] 33.4 µM
not listed: [12] | [17] | [18]
inactive: all other assays above

CCOC(=O)OC1=C(c2cc(C)ccc2C)C(=O)NC12CCC(OC)CC2 (configuration not stated)
not listed: [12] | [18]
inactive: all other assays above

O=C(NC(=O)c1c(F)cccc1F)Nc1ccc(Cl)cc1
active: [3] 19.6 µM
not listed: [17] | [18] | [19] | [20]
inactive: all other assays above

CCOC(=O)Cc1ccccc1
not listed: [19]
inactive: all other assays above

CCCCC(CC)COC(=O)Cl (configuration not stated)
not listed: [14] | [17] | [19] | [20]
inactive: all other assays above

ClCc1ccccc1Cl
active: [2] 50.6 µM | [18] 100 µM
not listed: [14] | [19]
inactive: all other assays above

CCCCC(CC)C(=O)Cl (configuration not stated)
not listed: [14] | [17] | [18] | [19]
inactive: all other assays above

Nc1c(Oc2ccccc2)cc(O)c2c1C(=O)c1ccccc1C2=O
active: [3] 1.71 µM | [6] 13.2 µM
not listed: [12]
inactive: all other assays above

COP(=S)(OC)Oc1cc(Cl)c(I)cc1Cl
active: [1] 50.2 µM | [2] 46.6 µM | [5] 22.5 µM | [9] 34.7 µM | [11] 41.3 µM | [13] 39.9 µM | [14] 41.8 µM | [15] 46.2 µM | [18] 58.1 µM
not listed: [19]
inactive: all other assays above

CC(C)[C@@H](Nc1ccc(C(F)(F)F)cc1Cl)C(=O)OC(C#N)c1cccc(Oc2ccccc2)c1 (some centres not stated)
not listed: [12] | [14]
inactive: all other assays above

O=[N+]([O-])c1ccc(Cl)c([N+](=O)[O-])c1
active: [2] 5.36 µM | [5] 6.06 µM | [9] 6.14 µM | [11] 6.18 µM
not listed: [19]
inactive: all other assays above

Cc1cc(Cl)ccc1N
active: [3] 41.4 µM and 33 µM
not listed: [17] | [19]
inactive: all other assays above
